# From PubChem BioAssay
# Biological target: GTPase HRas (Homo sapiens) (UniProt P01112)
# Assay: Ras wt fluorescent GTP loading blockade – biochemical, wildtype, multiplex bead flow cytometry, dose response (AID 1335)
# Details: bead-based flow cytometry, Bodipy-GTP binding to GST-Ras; at 100 µM (top of the series) unless noted
# Sequence of GTPase HRas (Homo sapiens) (P01112 whole entry, looked up): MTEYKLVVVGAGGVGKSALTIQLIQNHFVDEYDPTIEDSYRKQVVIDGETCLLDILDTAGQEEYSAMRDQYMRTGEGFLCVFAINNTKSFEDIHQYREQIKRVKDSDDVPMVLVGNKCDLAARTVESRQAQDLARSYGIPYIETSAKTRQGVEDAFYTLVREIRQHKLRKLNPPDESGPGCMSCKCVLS
row,Compound,"GTP binding, percent of control [%]"
1,CCOC(=O)c1c(-c2ccccc2)csc1NC(=O)/C(C#N)=C/c1ccc(O)c(OC)c1,85
2,COc1ccc(NC(=O)c2cc3nc(-c4ccccc4)cc(C)n3n2)cc1OC,76.8
3,COc1cccc(NC(=O)NCCCN2CCN(c3ccc(F)cc3)CC2)c1,84.6
4,COc1ccc(CCn2c(C(C)C)nc3c(c(=O)c4ccccc4n3C)c2=O)cc1,82.6
5,O=C(Nc1nc(-c2cccs2)cs1)c1cc2ccccc2oc1=O,130
6,Cc1csc(NC(=O)c2cc(=O)[nH]c3ccc(S(=O)(=O)N4CCOCC4)cc23)n1,74.5
7,COc1ccc(OC)c(Nc2nc(-c3sc(N)nc3C)cs2)c1,72.6
8,CCOC(=O)c1nc(Nc2ccc(C(=O)OC)cc2)c2ccccc2n1,115
9,CCOC(=O)c1c(NC(=O)/C=C/c2ccc3c(c2)OCO3)sc(C)c1CC,75.9
10,COc1cc2[nH]c(=S)nc(NCCCOC(C)C)c2cc1OC,50.6
11,O=C(C1CCCO1)N1CCN(C(=S)Nc2ccccc2C(F)(F)F)CC1 (centres undefined),64.3
12,O=c1c2ccccc2nc2c3ccccc3c(NCCO)nn12,65
13,Cc1ccc(Nc2nc(N)c(C#N)c(CC#N)c2C#N)cc1,85.9
14,Cn1c(=O)cc(N2CCOCC2)[nH]c1=O,84.8
15,O=[N+]([O-])c1cc(Cc2ccccc2)cc(C=Nc2ccc(N3CCOCC3)cc2)c1O,65.5
16,Cc1cccn2c(=O)c(/C=C3\SC(=S)N(CC(C)C)C3=O)c(NCCCOC(C)C)nc12,191
17,CC(C)c1ccc(C(=O)NC2=NCCS2)cc1,62.6
18,CCCc1nc2oc3c(=O)[nH]cnc3c2c2c1CCCC2,79.1
19,O=C(NCCc1c[nH]c2ccccc12)c1cccc(S(=O)(=O)Nc2ccccc2Cl)c1,71.4
20,O=C(Nn1cc(C(=O)N2CCN(c3ccccc3F)CC2)c2ccccc2c1=O)c1cnccn1,156

row,Compound,"GTP binding, percent of control [%]"
1,FC(F)(F)c1cccc(NC(=S)NNC(=S)NCc2ccccc2)c1,81.8
2,COc1ccc(S(=O)(=O)N2CCCCC2)cc1NC(=O)c1ccc([N+](=O)[O-])o1,73.3
3,O=C(CSc1ccc2nnc(-c3cccs3)n2n1)N1CCCC1,74.6
4,CC(=O)Nc1ccc(N2C(=O)c3ccc(C(=O)Nc4nnc(SCc5ccc(F)cc5)s4)cc3C2=O)cc1,92.1
5,NS(=O)(=O)c1ccc(-c2ccc(/C=C3\C(=O)Nc4cc(Cl)ccc43)o2)cc1,78.4
6,CCCCCN1CC(O)=C(c2nc(-c3ccc(Cl)cc3)cs2)C1=N,167
7,O=c1[nH]c2ccc(S(=O)(=O)NCc3ccccc3)cc2[nH]1,84.5
8,O=S1(=O)N=C(N(CCO)/N=C/c2ccncc2)c2ccccc21,52.3
9,N#C/C(=C/c1ccc(N2CCCCCC2)o1)c1ccc(Cl)cc1,205
10,CCOc1nnc(C)c2c(C)n(-c3cccc(Cl)c3)nc12,168
11,O=C1c2ccccc2-n2c1nc1ccccc1c2=O,78.8
12,CC(C)(C)NC(=O)CSc1nccn1Cc1ccccc1,78.6
13,COc1ccc(S(=O)(=O)Cc2ccc(C(=O)N3CCN(c4cc(Cl)ccc4C)CC3)o2)cc1,57.4
14,NC(=O)N=Nc1c(O)[nH]c2c(Br)cc(Br)cc12,81.4
15,Cn1cc(C=C2C(=O)CC(C)(C)CC2=O)c2ccccc21,66.4
16,COc1ccc(-c2nn3c(-c4ccco4)nnc3s2)cc1OC,132
17,O=c1/c(=C/c2ccc(CNS(=O)(=O)c3ccccc3)o2)sc2n1CCN=2,63.2
18,CCc1nnc(NS(=O)(=O)c2ccc(Nc3ccc4nonc4c3[N+](=O)[O-])cc2)s1,65.4
19,O=C(NC1CC2CCCC(C1)N2C(=O)Nc1ccc(Cl)c(C(F)(F)F)c1)C1CC1 (centres undefined),162
